We go through 27 molecules from the supplement of paper PMC11172423.

SMILES strings stand for the structures. A number with no mark means an inactive call.

The assay has as its system Falciformispora senegalensis CBS197.79. The experiment in a line: growth relative to untreated control; higher = less inhibition, active = 20 or less. Put shortly: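 In 96-well plates, suspended hyphal fragments of M. mycetomatis MM55 or F. senegalensis CBS197.79 were exposed to compound at 100 or 25 µM for 7 days at 37 °C. The suspension medium was colourless RPMI 1640 with L-glutamine and MOPS, adjusted to 68–72% transmission at 660 nm. Viability was measured with MTS (2 h, 490 nm) or resazurin (600 nm). Growth means metabolic activity compared with the untreated growth control after blank correction of both with medium plus dye.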

Consider `CN1CCN(c2ccc(C(=O)NCc3cnc(C#N)nc3NCC(C)(C)C)cc2)CC1`, for which the growth is, setting by setting: (25 µM) 102%; (100 µM) 18.9% (active).
For the molecule `Cc1cnc2nc(NC3COc4ccccc43)nc(NC(C3CC3)C3CC3)c2c1` (centres undefined), the growth (25 µM) is 83.2% and the growth (100 µM) is 33.4%.
On to `CC(C)C[C@H](NC(=O)[C@H](Cc1ccccc1)NC(=O)c1cnccn1)B(O)O`, for which the growth (25 µM) is 103% and the growth (100 µM) was 93.7%.
Consider `CCCCC(=O)N(Cc1ccc(-c2ccccc2-c2nn[nH]n2)cc1)[C@H](C(=O)O)C(C)C`, for which the growth runs as follows: (25 µM) 103%; (100 µM) 107%.
The matching figures for `CC(C)OC(=O)[C@H](C)N[P@](=O)(OC[C@H]1O[C@@H](n2ccc(=O)[nH]c2=O)[C@](C)(F)[C@@H]1O)Oc1ccccc1`: 112% and 108%.
The matching figures for `Cc1ccc(NC(=O)c2ccc(CN3CCN(C)CC3)cc2)cc1Nc1nccc(-c2cccnc2)n1`: 95.1% and 103%.
Regarding `Cc1c[nH]c(-c2cccc(C(=O)NC3CCC(CCN4CCc5ccc(C#N)cc5CC4)CC3)c2)n1` (centres undefined), the growth runs as follows: (25 µM) 74.1%; (100 µM) 92.9%.
In the same order, the values of `CNC(=O)c1cc(Oc2ccc(NC(=O)Nc3ccc(Cl)c(C(F)(F)F)c3)c(F)c2)ccn1` are 109% and 101%.
In the same order, the values of `CC(C)c1nc(CN(C)C(=O)N[C@H](C(=O)N[C@@H](Cc2ccccc2)C[C@H](O)[C@H](Cc2ccccc2)NC(=O)OCc2cncs2)C(C)C)cs1` are 101% and 104%.
The matching figures for `N#Cc1c(N)nc(NC2CC2)nc1N`: 99.7% and 92.9%.
`c1ccc(-c2ccnc(C3CCN(CC45CNCC4C5)CC3)n2)cc1` (centres undefined): the growth is 82.4% (25 µM) and 91.2% (100 µM).
In the same order, the values of `CCOc1ccccc1NC(=O)Cn1c(=O)n(Cc2ccccc2)c(=O)c2c(C)c(C(=O)N(C)C)sc21` are 92.1% and 108%.
In the same order, the values of `COc1cccc2c1C(=O)c1c(O)c3c(c(O)c1C2=O)C[C@@](O)(C(=O)CO)C[C@@H]3O[C@H]1C[C@H](N)[C@H](O)[C@H](C)O1` are 94.8% and 96.3%.
On to `FC(F)(F)c1cc(Cl)cc(Nc2nc3cnc(NC4CCOCC4)nc3n2C2CCNCC2)c1`, for which the growth reads like this: (25 µM) 93.9%; (100 µM) 79.8%.
The matching figures for `CC(=O)c1nn(-c2c(Cl)cc(C(F)(F)F)cc2Cl)c(N)c1S(C)=O` (centres undefined): 94.6% and 83.2%.
On to `OC(Cn1cncn1)(Cn1cncn1)c1ccc(F)cc1F`, for which the growth is 106% (25 µM) and 105% (100 µM).
The matching figures for `Nc1nc(Nc2ccc3c(c2)CC[C@@H](N2CCCC2)CC3)nn1-c1cc2c(nn1)-c1ccccc1CCC2`: -3.21% (active) and 5.2% (active).
The matching figures for `Cn1c(O)nnc1Cn1ccc(C(F)(F)F)c(Oc2cc(Cl)cc(C#N)c2)c1=O`: 106% and 106%.
`Cc1cc2c(cc1Cl)N(C(=O)Nc1cc(F)cc(-c3cncnc3)c1)CC2`: the growth by setting is: (25 µM) 87%; (100 µM) 101%.
The matching figures for `Cc1cccc2c1N(C(=O)c1cc(Br)nn1-c1ncccc1Cl)CN(C(C)C)C2=O`: 94% and 93.3%.
The matching figures for `Cc1cccc(C=NNc2cc(N3CCOCC3)nc(OCCc3ccccn3)n2)c1`: 82.1% and 101%.
In the same order, the values of `O=S(=O)(NCC1(O)CCOc2ccccc21)c1ccccc1F` (centres undefined) are 85.9% and 113%.
With `CC(N)CCn1c(Nc2cc(Cl)cc(C(F)(F)F)c2)nc2cnc(NC(C)(C)C)nc21` (centres undefined), the growth was 19.4% (active) (25 µM) and 12.8% (active) (100 µM).
In the same order, the values of `O=C(NC1CCCc2c1[nH]c1ccc(Cl)cc21)c1ccccn1` (centres undefined) are 107% and 103%.
The matching figures for `CC(=O)N1CCN(c2ccc(OC[C@H]3CO[C@](Cn4ccnc4)(c4ccc(Cl)cc4Cl)O3)cc2)CC1`: 31.6% and 12.3% (active).
For the molecule `CCCCc1oc2ccccc2c1C(=O)c1cc(I)c(OCCN(CC)CC)c(I)c1`, the growth (25 µM) is 101% and the growth (100 µM) was 104%.
For the molecule `C[C@H]1O[C@@H](O[C@H]2[C@@H](O)C[C@H](O[C@H]3[C@@H](O)C[C@H](O[C@H]4CC[C@@]5(C)[C@H](CC[C@@H]6[C@@H]5CC[C@]5(C)[C@@H](C7=CC(=O)OC7)CC[C@]65O)C4)O[C@@H]3C)O[C@@H]2C)C[C@H](O)[C@@H]1O`, the growth is 99.1% (25 µM) and 98% (100 µM).
